SMILES strings stand for the structures.

The target of this test is Follistatin (Homo sapiens) (UniProt P19883). The experiment in a line: FST protein binding to printed compounds – biochemical, small-molecule microarray, 635/667 nm fluorescence, primary screen (AID 1132). The following applies: 635 nm fluorescence, higher = more signal.
Sequence of Follistatin (Homo sapiens) (P19883 whole entry, looked up): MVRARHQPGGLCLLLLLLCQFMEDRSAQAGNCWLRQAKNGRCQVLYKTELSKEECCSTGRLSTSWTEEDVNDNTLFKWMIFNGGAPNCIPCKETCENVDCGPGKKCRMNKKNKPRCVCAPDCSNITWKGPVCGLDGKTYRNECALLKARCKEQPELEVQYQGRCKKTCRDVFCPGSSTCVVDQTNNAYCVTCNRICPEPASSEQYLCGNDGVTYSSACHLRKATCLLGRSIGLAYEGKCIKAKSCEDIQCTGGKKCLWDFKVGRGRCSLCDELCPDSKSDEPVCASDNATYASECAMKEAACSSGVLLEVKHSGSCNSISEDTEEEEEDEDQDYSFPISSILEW
`CC(=O)OC[C@H]1O[C@@H](ON=C[C@@H](C)[C@H](OCc2ccccc2)C(C)C)[C@H](OC(C)=O)[C@@H](OC(C)=O)[C@@H]1OC(C)=O` registered a composite z-score of -1. Take `CN1C(=O)C2C=CC(C(O)C(c3ccccc3)c3ccccc3)N(NC(=O)OC(C)(C)C)C2C1=O` (stereo unspecified): the composite z-score worked out at 1.03. Consider `COC(=O)C1=C(C)N(Cc2ccccc2)[C@]23O[C@](C(=O)OC)(C(=O)N2[C@@H]1c1ccccc1)[C@H]1CCOC(=O)[C@H]13`, for which the composite z-score was found to be 0.384. Under `C=C(CCCC)C(=O)CC[C@@H](OC(C)=O)c1cccc(OCCO)c1` stands 1.3; under `CO[C@@H]1COC(=O)CC=C[C@@H](C)[C@@H]2C=C[C@@H](O)[C@@H](COC(=O)CC=C[C@H]1C)O2`, 1.33. In the case of `COC(=O)[C@@]1(Cc2ccccc2)[C@H]2c3cc(C(=O)N4CCCC4)n(Cc4ccccn4)c3C[C@H]2CN1C(=O)c1ccccc1`, the composite z-score came to 1.24. Under `CCOC(=O)NN=C1C[C@@H](O)[C@@H](O)[C@@H]2[C@@H]3C(=O)N(C(C)(C)C)C(=O)[C@@H]3CC[C@@H]12` stands -0.686.

In the case of `C=CCN1C(=O)[C@]2(O[C@H](CCn3cc(CCO)nn3)[C@@H]([Si](C)(C)c3ccc(OC)cc3)[C@@H]2C)c2cc(N3CCOC3=O)ccc21`, the composite z-score was -0.293. With `CCOc1ccc(N2C(=O)/C(=C/C=C/c3ccccc3OC)S(=O)(=O)C2c2cccc([N+](=O)[O-])c2)cc1` (stereo unspecified), the composite z-score was determined as 0.475.

`O[C@@H](Cc1ccccc1)[C@H]1C2C=CCCC(c3ccccc3)=C2CN1Cc1cccc(Cl)c1` (stereo partly specified) came in with a composite z-score of 0.995. In turn, `CO[C@H]1O[C@H](CO)[C@@H](OC(=O)Nc2ccc(C#N)cc2)[C@H](OC(=O)c2cc3ccccc3[nH]2)[C@H]1OC(=O)c1cc2ccccc2[nH]1` gave a composite z-score of 0.491. `Cc1ccc(S(=O)(=O)N[C@@H]2COC(=O)[C@H](C)COC(=O)CC=C[C@H]2C)cc1` showed a composite z-score of 1.35.

With `C=CC[C@@H]1C=C[C@H](ON=C2c3cc(OC)ccc3O[C@H](c3cccc(OC)c3)[C@H]2O)[C@@H](CO)O1`, the composite z-score was -0.0389. Under `C=CCC(OC(C)=O)[C@@H]1[C@@H](N(Cc2cc3ccccc3o2)C(=O)Cc2ccc(F)cc2)c2cc(OCCCO)ccc2N1C(=O)Cc1ccc(OC)cc1` (stereo partly specified) stands 0.354; under `CCOC(=O)[C@H](CC(C)C)NC(=O)CCC1CC(OC(=O)NCCc2ccc(F)cc2)CC2(CCCC(COC(=O)NCc3ccccc3)O2)O1` (stereo partly specified), 0.693; under `O=C1[C@H]2[C@H]3[C@H](O)[C@H](O)CC(=NOC[C@@H](O)COCc4ccco4)[C@H]3CC[C@H]2C(=O)N1Cc1ccc2c(c1)OCO2`, 1.3. Under `CC(CCC(=O)OC[C@H]1O[C@H](C#Cc2ccccc2)C=C[C@@H]1Oc1ccc(C)cc1)=NOC[C@@H](O)[C@H]1O[C@@H]2OC(C)(C)O[C@@H]2[C@H]1O` stands -0.382; under `CC(C)(C)N1CC=CC23O[C@@H]4C=CCCOC(=O)C4[C@H]2C(=O)N(CCCCCO)[C@@H]3C1=O` (stereo partly specified), -0.435; under `CCc1cc2c(nc1CC)CCN(CCC(C)=NO[C@@H](C)c1cc(-c3c(C)cc(C)cc3C)no1)C2`, -0.265. With `CC(C)CON=C1C[C@@H](O)[C@@H](O)[C@@H]2[C@@H]3C(=O)N(Cc4ccccc4)C(=O)[C@@H]3CC[C@@H]12`, the composite z-score was -0.163.

In turn, `COCCCNC(=O)[C@@]1(C)c2ccccc2C(=O)N(Cc2ccc(OC(F)(F)F)cc2)[C@H]1c1ccc(CO)cc1` registered a composite z-score of -0.0328. Under `O=C1C2=CC[C@H]3C(=O)N(Cc4ccc5c(c4)OCO5)C(=O)[C@H]3[C@H]2[C@H](O)[C@@H]2O[C@H]12` stands 0.281; under `COc1ccc(O[C@H]2C=C[C@@H](c3ccccc3)O[C@@H]2COC(=O)CCC(C)=NOC(C)CN2CCCCc3nc(C)c(C)cc32)cc1` (stereo partly specified), 0.0731. As to `CC(CCN1CCCCc2nc(C)c(C)cc21)=NOC(C)CN1CCCCc2nc(C)c(C)cc21` (stereo unspecified), the composite z-score is 1.29. In the case of `O=C1[C@H]2[C@H]3[C@H](O)[C@H](O)CC(=NOCc4ccccc4)[C@@H]3CC[C@H]2C(=O)N1C1CCCCC1`, the composite z-score was found to be 0.207. Under `COc1ccc([Si](C)(C)[C@@H]2[C@@H](CCO)O[C@]3(C(=O)N(Cc4ccc(NC(C)=O)cc4)c4ccccc43)[C@H]2C)cc1` stands 1.07; under `Cc1cc2c(c(=O)o1)[C@H](O)[C@H]1O[C@H]1C2=O`, 0.429. As for `O=C1[C@H]2[C@H]3[C@H](O)[C@H](O)CC(=NOC[C@@H](O)COCc4ccco4)[C@H]3CC[C@H]2C(=O)N1C1CCCCC1`, the composite z-score was determined as 1.21. Regarding `[N-]=[N+]=Nc1ccccc1C[C@@]1(C(N)=O)N=C(c2ccc(OCCCO)cc2)O[C@@H]1c1ccccc1`, the composite z-score stood at 0.283. With `CCOC(=O)NN=C1C[C@@H](O)[C@@H](O)[C@@H]2[C@@H]3C(=O)N(CC)C(=O)[C@@H]3CC[C@@H]12`, the composite z-score was 0.314. The compound `CC(C)NC(=O)[C@@]1(c2ccc([N+](=O)[O-])cc2)CC(=O)N(CC23CC4CC(CC(C4)C2)C3)[C@@H]1c1ccc(CO)cc1I` had a composite z-score of 1.06. Under `COC(=O)C1(C)C=C2C(=C(c3ccccc3)C(=O)C2C)CN1` (stereo unspecified) stands -0.882. Under `O=C1[C@H]2[C@H]3[C@H](O)[C@H](O)CC(=NO[C@@H]4O[C@H](CO)[C@@H](O)[C@H](O)[C@H]4O)[C@@H]3CC[C@H]2C(=O)N1Cc1ccccc1` stands -0.303; under `CCOC(=O)CCN1C(=O)[C@H]2[C@H]3[C@H](O)C=CC(=O)[C@@H]3CC[C@H]2C1=O`, 0.488; under `Cc1cc2c(nc1C)CCCN2CC(C)ON=C1[C@H]2CCn3c(=O)n(-c4ccccc4)c(=O)n3[C@H]2[C@H](O)[C@@H]2O[C@H]12` (stereo partly specified), 0.687. Under `CCCCc1nc2c(c3c1C[C@H](C)OC3)CN(CCC(C)C)CC2` stands 0.818.

These data come from PubChem BioAssay.
